According to PubChem BioAssay (Tox21):
“And” between values parts separate entries of the source, which are not always exact repeats. Equal values may be shown once. Records with an inconclusive call do not appear. The source made the active and inactive calls. Unless noted, calls come from the whole dose curve; as a rule, active = well fitted curve in the direction sought with a large enough effect in the repeat runs; inconclusive = weak or mixed curves; inactive = no such curve, though single readings can be large; an effect the other way counts as inactive or inconclusive.

Legend:
[1] = qHTS assay to identify aromatase inhibitors - cell viability counter screen (AID 743084);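 note: cells stimulated with testosterone during compound exposure; nearly all actives have a fitted effect of over 55% in size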
[2] = molecular target: Aryl hydrocarbon receptor (Homo sapiens) (UniProt P35869); assay: qHTS assay to identify small molecule that activate the aryl hydrocarbon receptor (AhR) signaling pathway (AID 743085); note: nearly all actives have a fitted effect of over 15% in size; note: potency is the fitted concentration of half-maximal effect;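 for activation: HG2L7.5c1 human HepG2 liver cells with stably integrated DRE-driven firefly reporter; series mostly up to about 70 µM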
Sequence of Aryl hydrocarbon receptor (Homo sapiens) (P35869 whole entry, looked up): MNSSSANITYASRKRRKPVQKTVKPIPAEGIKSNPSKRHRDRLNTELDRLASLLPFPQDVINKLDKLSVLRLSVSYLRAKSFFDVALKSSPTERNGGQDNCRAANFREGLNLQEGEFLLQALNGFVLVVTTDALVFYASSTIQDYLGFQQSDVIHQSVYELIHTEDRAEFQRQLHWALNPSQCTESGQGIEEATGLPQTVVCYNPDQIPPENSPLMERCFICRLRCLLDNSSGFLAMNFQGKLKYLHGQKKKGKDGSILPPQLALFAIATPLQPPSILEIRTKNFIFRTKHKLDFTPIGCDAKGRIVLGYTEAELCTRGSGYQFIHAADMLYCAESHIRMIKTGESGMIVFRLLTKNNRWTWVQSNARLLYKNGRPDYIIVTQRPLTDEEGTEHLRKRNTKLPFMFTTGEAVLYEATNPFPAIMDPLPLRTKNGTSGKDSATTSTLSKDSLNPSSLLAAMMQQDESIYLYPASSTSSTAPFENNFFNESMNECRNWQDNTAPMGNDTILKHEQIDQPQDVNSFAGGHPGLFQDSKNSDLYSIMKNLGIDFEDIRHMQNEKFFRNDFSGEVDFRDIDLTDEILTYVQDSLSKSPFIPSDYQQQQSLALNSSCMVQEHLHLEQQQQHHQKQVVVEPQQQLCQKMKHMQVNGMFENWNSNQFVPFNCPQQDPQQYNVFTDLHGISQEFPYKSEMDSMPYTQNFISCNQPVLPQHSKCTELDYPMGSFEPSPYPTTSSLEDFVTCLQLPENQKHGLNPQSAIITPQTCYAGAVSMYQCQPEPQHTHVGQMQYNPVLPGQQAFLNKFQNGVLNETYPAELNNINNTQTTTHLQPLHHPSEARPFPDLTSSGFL
In short: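 A multiplexed format paired cell viability (CellTiter-Fluor fluorescence) with AhR-dependent luciferase output (ONE-Glo luminescence) in the same wells of HepG2 DRE-luc cells after 24 h compound exposure at 37C.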

[3] = qHTS assay to identify small molecule that activate the aryl hydrocarbon receptor (AhR) signaling pathway - cell viability counter screen (AID 743086);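 note: HepG2 liver cells carrying the AhR DRE luciferase reporter; series mostly up to about 70 µM; nearly all actives have a fitted effect of over 45% in size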
In short: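 HepG2-AhR-luc (HG2L7.5c1) cells, 4000/well, treated 24 h at 37 C with compound; viability measured as CellTiter-Fluor fluorescence after 30 min in the same wells as the luciferase read.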

[4] = molecular target: Peroxisome proliferator-activated receptor gamma (Homo sapiens) (UniProt P37231); assay: qHTS assay to identify small molecule agonists of the peroxisome proliferator-activated receptor gamma (PPARg) signaling pathway (AID 743094; active = well fitted activation curve with a large enough effect in the signal ratio in the repeat runs, not every such curve was filed as active; the % refers to the signal ratio)
Sequence of Peroxisome proliferator-activated receptor gamma (Homo sapiens) (P37231 whole entry, looked up): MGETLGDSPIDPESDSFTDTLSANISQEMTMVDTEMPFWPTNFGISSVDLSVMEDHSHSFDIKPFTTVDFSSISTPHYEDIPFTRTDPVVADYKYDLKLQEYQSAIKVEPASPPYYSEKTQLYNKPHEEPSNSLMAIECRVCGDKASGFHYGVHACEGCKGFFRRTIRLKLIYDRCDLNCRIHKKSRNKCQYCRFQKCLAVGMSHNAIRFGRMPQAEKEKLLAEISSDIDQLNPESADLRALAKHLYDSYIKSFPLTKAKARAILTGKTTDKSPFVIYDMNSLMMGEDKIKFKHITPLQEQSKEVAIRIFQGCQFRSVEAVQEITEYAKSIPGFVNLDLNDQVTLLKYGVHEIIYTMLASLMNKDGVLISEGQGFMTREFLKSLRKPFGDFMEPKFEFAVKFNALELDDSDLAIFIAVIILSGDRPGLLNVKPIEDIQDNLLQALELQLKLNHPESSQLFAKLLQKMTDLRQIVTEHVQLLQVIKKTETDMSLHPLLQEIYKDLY
In short: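 Stably transfected HEK293H cells (GeneBLAzer PPARg UAS-bla) were incubated with test substances for 17 h at 37C after a 5 h pre-incubation; beta-lactamase activity was then detected by FRET substrate fluorescence.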

[5] = molecular target: Peroxisome proliferator-activated receptor gamma (Homo sapiens) (UniProt P37231); assay: qHTS assay to identify small molecule antagonists of the peroxisome proliferator-activated receptor gamma (PPARg) signaling pathway (AID 743191; calls by dose curve; note: series mostly up to about 63 µM; nearly all actives have a fitted effect of over 30% in size)
In short: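 GeneBLAzer PPARg UAS-bla HEK293H cells, 5 h post-plating, exposed to compounds 17 h at 37C. LiveBLAzer B/G FRET substrate added for 1 h at room temperature; beta-lactamase reporter read by fluorescence intensity.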

[6] = qHTS assay to identify small molecule antagonists of the peroxisome proliferator-activated receptor gamma (PPARg) signaling pathway - cell viability counter screen (AID 743194); note: nearly all actives have a fitted effect of over 55% in size
In short: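 Cytotoxicity counter screen in PPARg-bla HEK293H cells, same wells as reporter assay. Compounds plus 50 nM rosiglitazone (final) for 17 h at 37 C, then viability read by CellTiter-Glo luminescence.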

[7] = qHTS assay for small molecule agonists of the antioxidant response element (ARE) signaling pathway - cell viability counter screen (AID 743203; calls by dose curve; note: nearly all actives have a fitted effect of over 55% in size)
In short: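 Cells (ARE-bla HepG2, 2,000/well) receive DMSO-dissolved compounds after a 5 hrs rest. Plates incubate 16 hrs at 37C/5% CO2. CellTiter-Glo luminescence is then recorded after 30 min at room temperature.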

[8] = qHTS assay for small molecule activators of the heat shock response signaling pathway - cell viability counter screen (AID 743209); note: nearly all actives have a fitted effect of over 50% in size; note: potency is the fitted concentration of half-maximal effect
In short: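 Quantitative HTS format, Tox21 10K library. HeLa cells carrying an HSE-driven beta-lactamase reporter were treated 5 h at 37 C, then assessed for viability by CellTiter-Glo luminescence.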

[9] = molecular target: Peroxisome proliferator-activated receptor delta (Homo sapiens) (UniProt Q03181); assay: qHTS assay to identify small molecule agonists of the peroxisome proliferator-activated receptor delta (PPARd) signaling pathway (AID 743212; calls by dose curve)
Sequence of Peroxisome proliferator-activated receptor delta (Homo sapiens) (Q03181 whole entry, looked up): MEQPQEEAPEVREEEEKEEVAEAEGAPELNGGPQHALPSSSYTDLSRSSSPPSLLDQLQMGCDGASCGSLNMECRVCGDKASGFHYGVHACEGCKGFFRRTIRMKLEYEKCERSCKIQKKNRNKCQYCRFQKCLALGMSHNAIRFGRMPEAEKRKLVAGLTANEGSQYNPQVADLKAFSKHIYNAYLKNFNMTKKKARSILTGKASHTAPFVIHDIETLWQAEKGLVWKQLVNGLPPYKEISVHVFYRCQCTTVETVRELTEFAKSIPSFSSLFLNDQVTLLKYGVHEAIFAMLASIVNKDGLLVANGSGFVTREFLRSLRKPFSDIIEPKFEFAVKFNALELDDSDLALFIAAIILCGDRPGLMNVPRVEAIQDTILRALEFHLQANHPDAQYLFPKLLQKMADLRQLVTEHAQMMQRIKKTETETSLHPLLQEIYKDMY
In short: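 Quantitative high-throughput agonist screen in a HEK293H beta-lactamase reporter line under UAS control. Compounds in DMSO, at 37 C. Fluorescence read after 2 h with FRET substrate at room temperature.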

[10] = qHTS assay to identify small molecule antagonists of the peroxisome proliferator-activated receptor delta (PPARd) signaling pathway - cell viability counter screen (AID 743213); note: nearly all actives have a fitted effect of over 50% in size
In short: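 Luminescence from CellTiter-Glo, added after the bla read and incubated 30 min at room temperature, gives viability of HEK293H PPARd-bla cells exposed to compounds for 17 h at 37 C with 300 nM L165041.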

[11] = molecular target: Peroxisome proliferator-activated receptor delta (Homo sapiens) (UniProt Q03181); assay: qHTS assay to identify small molecule antagonists of the peroxisome proliferator-activated receptor delta (PPARd) signaling pathway (AID 743215; active = well fitted inhibition curve with a large enough effect in the signal ratio in the repeat runs, not every such curve was filed as active; the % refers to the signal ratio;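 note: cells stimulated with agonist L165041 at 300 nM final during compound exposure; series mostly up to about 62 µM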)
In short: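 Antagonist-mode beta-lactamase reporter screen: HEK293H cells with UAS-bla under PPARd control, stimulated by 300 nM L165041 (final) alongside test compound for 17 h at 37 C, then FRET fluorescence after 2 h substrate incubation.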

[12] = qHTS assay to identify small molecule agonists of the farnesoid-X-receptor (FXR) signaling pathway - cell viability counter screen (AID 743218); note: nearly all actives have a fitted effect of over 45% in size
In short: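 In GeneBLAzer FXR-UAS-bla HEK 293T cells, compounds act for 16 h at 37 C. Cell viability is then scored in the reporter wells by CellTiter-Glo, 30 min at RT, luminescence.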

[13] = qHTS assay to identify small molecule antagonists of the farnesoid-X-receptor (FXR) signaling pathway - cell viability counter screen (AID 743221; active = well fitted cell-killing curve with a large enough effect in the repeat runs, not every such curve was filed as active; note: nearly all actives have a fitted effect of over 50% in size)
In short: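 Cytotoxicity is taken from ATP luminescence (CellTiter-Glo, 30 min, room temperature) in FXR-bla HEK 293T cells previously incubated 16 h at 37 C with compound and chenodeoxycholic acid at 50 uM final.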

[14] = molecular target: Vitamin D3 receptor (Homo sapiens) (UniProt P11473); assay: qHTS assay to identify small molecule agonists of the vitamin D receptor (VDR) signaling pathway (AID 743222; calls by dose curve)
Sequence of Vitamin D3 receptor (Homo sapiens) (P11473 whole entry, looked up): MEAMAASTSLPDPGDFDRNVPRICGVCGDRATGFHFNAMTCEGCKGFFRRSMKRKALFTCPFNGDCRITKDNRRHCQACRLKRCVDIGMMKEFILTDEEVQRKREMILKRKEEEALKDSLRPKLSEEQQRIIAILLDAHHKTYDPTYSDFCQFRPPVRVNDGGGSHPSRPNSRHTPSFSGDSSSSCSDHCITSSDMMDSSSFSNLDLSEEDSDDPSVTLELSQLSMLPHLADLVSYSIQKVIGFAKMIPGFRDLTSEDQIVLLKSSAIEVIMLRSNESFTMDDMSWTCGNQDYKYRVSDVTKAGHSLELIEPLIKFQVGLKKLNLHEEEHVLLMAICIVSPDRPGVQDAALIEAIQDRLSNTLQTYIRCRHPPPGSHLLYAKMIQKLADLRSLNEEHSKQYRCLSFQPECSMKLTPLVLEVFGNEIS
In short: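 Agonist activity measured in VDR-bla reporter cells. Exposure 16 h, 37C, 5% CO2; detection by B/G FRET substrate, 2 h RT.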

[15] = molecular target: Vitamin D3 receptor (Homo sapiens) (UniProt P11473); assay: qHTS assay to identify small molecule antagonists of the vitamin D receptor (VDR) signaling pathway (AID 743223; active = well fitted inhibition curve with a large enough effect in the signal ratio in the repeat runs, not every such curve was filed as active; the % refers to the signal ratio)
In short: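 Quantitative HTS in VDR-bla reporter cells stimulated with 1alpha,25-dihydroxyvitamin D3, 3 nM final. Compound exposure 16 h, 37C, 5% CO2. Read-out: beta-lactamase FRET substrate fluorescence, 2 h RT.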

[16] = qHTS assay for small molecule agonists of the antioxidant response element (ARE) signaling pathway (AID 743202; active = well fitted activation curve with a large enough effect in the signal ratio in the repeat runs, not every such curve was filed as active; the % refers to the signal ratio; note: potency is the fitted concentration of half-maximal effect)
In short: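 Agonist mode reporter screen: HepG2 cells with ARE-controlled beta-lactamase are incubated with test compounds for 16 h at 37 C, and beta-lactamase activity is measured as fluorescence of cleaved B/G FRET substrate.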

[17] = qHTS assay for small molecule activators of the heat shock response signaling pathway (AID 743210; active = well fitted activation curve with a large enough effect in the signal ratio in the repeat runs, with a control signal flat, not every such curve was filed as active; the % refers to the signal ratio;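 note: HeLa cells with beta-lactamase reporter driven by heat shock elements; series mostly up to about 63 µM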)
In short: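 Quantitative high-throughput format using an engineered HeLa line in which heat shock response elements drive beta-lactamase; after 5 h with compound, cells received a B/G FRET substrate and fluorescence was read.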

[18] = qHTS assay to identify small molecule agonists of the peroxisome proliferator-activated receptor delta (PPARd) signaling pathway - cell viability counter screen (AID 743211); note: nearly all actives have a fitted effect of over 55% in size
In short: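 Tox21 library compounds, delivered in DMSO, were incubated 17 h with PPARd-bla HEK293H cells; cytotoxicity was taken from CellTiter-Glo luminescence read 30 min after reagent addition.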

[19] = molecular target: Bile acid receptor (Homo sapiens) (UniProt Q96RI1); assay: qHTS assay to identify small molecule antagonists of the farnesoid-X-receptor (FXR) signaling pathway (AID 743217; active = well fitted inhibition curve with a large enough effect in the signal ratio in the repeat runs, not every such curve was filed as active; the % refers to the signal ratio)
Sequence of Bile acid receptor (Homo sapiens) (Q96RI1 whole entry, looked up): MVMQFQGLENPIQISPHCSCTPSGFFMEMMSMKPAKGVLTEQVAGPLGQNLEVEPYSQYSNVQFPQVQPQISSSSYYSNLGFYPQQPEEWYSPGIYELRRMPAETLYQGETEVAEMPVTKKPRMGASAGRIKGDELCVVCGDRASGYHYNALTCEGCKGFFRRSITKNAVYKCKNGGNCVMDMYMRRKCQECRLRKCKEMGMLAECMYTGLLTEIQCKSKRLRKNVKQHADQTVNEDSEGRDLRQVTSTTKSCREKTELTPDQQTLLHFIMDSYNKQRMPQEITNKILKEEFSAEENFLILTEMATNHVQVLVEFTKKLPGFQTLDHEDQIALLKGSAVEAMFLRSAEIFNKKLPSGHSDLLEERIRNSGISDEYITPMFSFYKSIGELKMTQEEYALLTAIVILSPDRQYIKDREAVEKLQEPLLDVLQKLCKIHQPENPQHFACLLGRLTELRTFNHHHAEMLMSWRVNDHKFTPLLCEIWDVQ
In short: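 Beta-lactamase reporter under UAS control in HEK 293T cells; compound exposure 16 h at 37 °C in the presence of chenodeoxycholic acid (50 uM final); signal from B/G FRET substrate after 2 h at room temperature.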

[20] = molecular target: Bile acid receptor (Homo sapiens) (UniProt Q96RI1); assay: qHTS assay to identify small molecule agonists of the farnesoid-X-receptor (FXR) signaling pathway (AID 743220; active = well fitted activation curve with a large enough effect in the signal ratio in the repeat runs, not every such curve was filed as active; the % refers to the signal ratio)
In short: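 Beta-lactamase reporter under UAS control in GeneBLAzer FXR HEK 293T cells (5000/well) measured with LiveBLAzer FRET substrate after 2 h at room temperature. Compound exposure lasted 16 h at 37C.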

Measured: Potency

CCCCC(CC)COC(=O)/C=C\C(=O)OCC(CC)CCCC (configuration not stated)
not listed: [16] | [17] | [18] | [19] | [20]
inactive: all other assays above

CCOC(=O)/C=C\C(=O)OCC
not listed: [19] | [20]
inactive: all other assays above

Clc1cc(Cl)c(Cl)cc1Cl
not listed: [14] | [15] | [19] | [20]
inactive: all other assays above

CC(C)(N=C=O)c1cccc(C(C)(C)N=C=O)c1
not listed: [12] | [16] | [19] | [20]
inactive: all other assays above

COCC(=O)O
not listed: [18] | [19] | [20]
inactive: all other assays above

CC(=O)Nc1ccc(C(=O)O)cc1
not listed: [9] | [11] | [14] | [15] | [16] | [19] | [20]
inactive: all other assays above

c1ccc2[nH]cnc2c1
not listed: [16] | [18]
inactive: all other assays above

CC(C)Cc1ccccc1
not listed: [14] | [15] | [18] | [19] | [20]
inactive: all other assays above

CCCCOCCOCCOC(=O)CCCCC(=O)OCCOCCOCCCC
not listed: [16] | [18]
inactive: all other assays above

CC(C)(CO)COC(=O)C(C)(C)CO
not listed: [18]
inactive: all other assays above

C=C(C)C(=O)OCCC[Si](OC)(OC)OC
not listed: [14] | [15] | [19] | [20]
inactive: all other assays above

CN(C)c1cccc(O)c1
active: [2] 15.6 µM and 30.6 µM | [16] 55.3 µM
not listed: [10] | [18] | [19] | [20]
inactive: all other assays above

CC1(C)CC(N=C=O)CC(C)(CN=C=O)C1 (configuration not stated)
not listed: [9] | [11] | [16]
inactive: all other assays above

O=S(=O)(O)CCS
not listed: [14] | [15]
inactive: all other assays above

OC1CCCC1
not listed: [19] | [20]
inactive: all other assays above

C=C(C)C(=O)OCC(CC)(COC(=O)C(=C)C)COC(=O)C(=C)C
active: [8] 12.1 µM
not listed: [14] | [15] | [17]
inactive: all other assays above
